# According to PubChem BioAssay (NCI):
# About 83,000 compounds went through this panel and 20% of them were active in at least one assay; those are over-represented in the sample as a whole.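 The test compound was applied at a single concentration to cells in 96-well plates for 48 hours, and percent growth was recorded.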 Values without a mark were called inactive. The source made the active and inactive calls. Rule for the calls: active = growth percent below 10; inactive = the rest.
# Test system: SNB-75 CNS
# Experiment: NCI-60 one-dose screen, 48 h (100 = growth as untreated, 0 = no growth, -100 = all killed)
# Details: 10 µM unless noted
row,Compound,growth
1,CC(c1ccc(-n2cccn2)cc1)c1cnc(N2CCc3ccc(C(N)=O)cc3C2)s1 (stereo not drawn),76.1%
2,COc1cc2c(cc1OC)-c1ccc3cc4c(cc3c1N(CCCN1CCCCC1)C2)OCO4,51.3%
3,C[C@@H](C[C@H](CCOCc1cccnc1)c1ccccc1)c1cc2ccccc2o1,85.6%
4,N#Cc1c(N)n2c(nc1=Nc1ccc([N+](=O)[O-])cc1)sc1cc(Cl)ccc12,60.9%
5,C=C1C(=O)O[C@H]2[C@H]1CC/C(C(=O)NCCCCCCCCNC(=O)/C1=C/CC[C@@]3(C)O[C@H]3[C@H]3OC(=O)C(=C)[C@@H]3CC1)=C\CC[C@@]1(C)O[C@@H]21,85.9%
6,O=C(NCCOCCOCCOCCNC(=O)c1cc2c(o1)C(=O)c1ccccc1C2=O)NC12CC3CC(CC(C3)C1)C2,-99.6% (active)
7,CCOc1ccc2nc(-c3cccc(OCC(=O)NC(C)C)c3)nc(Nc3ccc(-c4cn[nH]c4)cc3)c2c1,-62% (active)
8,CSc1ncc(C)c(Nc2ccc(Cl)cc2)n1,90.4%
9,O=C1CCC(N2C(=O)c3cccc(NCCCC4CCN(CCNC(=O)c5cc6c(o5)C(=O)c5ccccc5C6=O)CC4)c3C2=O)C(=O)N1 (stereo not drawn),-99.2% (active)
10,CCOC(=O)C1C(=O)C=C(c2cnccn2)CC1c1ccc(OC)c(OC)c1 (stereo not drawn),105%
11,OC(CBr)c1ccnc2ccccc12 (stereo not drawn),94.8%
12,O=C1N(c2ccccc2)C(=S)N[C@]12[C@H](c1ccccc1)C1CCCN1[C@]21C(=O)NC2C=CC(Cl)=C[C@H]21 (stereo partly drawn),96.6%
13,CC(C)n1nc(C#Cc2cccc(O)c2)c2c(N)ncnc21,-84.7% (active)
14,COc1cc2c(=O)n(CCCn3ccnc3)c3c4cc5c(cc4ccc3c2cc1OC)OCO5,1.74% (active)
15,O=C(/C=C/C12c3ccccc3C(c3ccccc31)C1C(=O)N(c3ccccc3)C(=O)C12)c1ccccc1 (stereo not drawn),34.2%
16,O=C(CC12CC3CC(CC(C3)C1)C2)NCCOCCOCCOCCNC(=O)c1cc2c(o1)C(=O)c1ccccc1C2=O,-98.9% (active)
17,O=C1Nc2ccccc2/C1=N/N=C/c1ccc(OC2OC(CO)C(O)C(O)C2O)cc1 (stereo not drawn),96.8%
18,CC(=[N-])N1CCC[C@@H](Nc2c3ccccc3nc3ccccc23)C1.[Cl][Pt].[NH-]CCC[NH-],3.22% (active)
19,O=C1Nc2ccccc2/C1=N/N=C/c1c[nH]c2ccccc12,45.5%
20,CNC1(C#N)CCN(Cc2ccccc2)CC1,81.5%

row,Compound,growth
1,COc1cc2c(cc1OC)-c1ccc3cc4c(cc3c1N(CCCn1ccnc1)C2)OCO4,13.2%
2,NC(=O)c1c(NC(=O)c2ccccn2)sc2c1CCC(=O)C2,-1.34% (active)
3,NC(N)=N/N=C/c1ccc(Br)cc1,34%
4,CCNCCNc1cc(C2CCCC2)c(C#N)c2nc3ccccc3n12,-33.3% (active)
5,CS(=O)(=O)c1ccc(-c2[nH]c3ccc(F)cc3c2/C=N/O)cc1,69.2%
6,N=C(N)c1ccc(-c2ccc(-c3ccc(Cl)cc3Cl)o2)cc1,19.7%
7,CC(=O)C(C(C)=O)c1nc2sc3cc(Cl)ccc3n2c(=N)c1C#N,41.2%
8,Cc1ccc(/C=C(\C#N)n2nnc3cc(Cl)c(Cl)cc32)cc1,-24.6% (active)
9,O=S(=O)(NCCNc1cc(-c2c(-c3cccc(O)c3)nc3sccn23)ccn1)c1ccc(Br)cc1,26.3%
10,COc1ccc(/C(C)=N/NS(=O)(=O)c2ccc(C)cc2)cc1OC,108%
11,C=C(Cl)COC(=O)C(C)(C)O,84.6%
12,CCc1c(C(=O)N[C@@H]2c3cc(Cl)ccc3CC[C@@H]2O)[nH]c(C)c1C(C)=O,76.4%
13,COc1cc2nc(Nc3ccc(F)cc3)nc(N)c2cc1OC,103%
14,c1ccc2c(c1)nc(-n1ccnc1)c1nc3ccccc3n12,70%
15,COC(=O)/C(=C\c1ccc(OC)cc1)C(=O)N1c2ccccc2Sc2ccccc21,2.37% (active)
16,CN1CCN(c2ccc(Nc3ncc(Cl)c(NC[C@@H]4CCCO4)n3)cc2)CC1,6.49% (active)
17,O=C(NC1CCOCC1)c1ccc2c(c1)CN(c1ncc(Cc3cccc(-n4cccn4)c3)s1)CC2,91.5%
18,[2H]c1nc(Nc2ncc(F)c(-c3cc(F)c4nc(C)n(C(C)C)c4c3)n2)c([2H])c([2H])c1CN1CCN(C([2H])([2H])C([2H])([2H])[2H])CC1,33.9%
19,COc1ccc(C2CC(c3cnccn3)=NN2)cc1OC (stereo not drawn),118%

# Test system: SNB-19 CNS
# Experiment: as above
# Details: 10 µM unless noted
row,Compound,growth
1,CC(c1ccc(-n2cccn2)cc1)c1cnc(N2CCc3ccc(C(N)=O)cc3C2)s1 (stereo not drawn),85.4%
2,COc1cc2c(cc1OC)-c1ccc3cc4c(cc3c1N(CCCN1CCCCC1)C2)OCO4,42.6%
3,C[C@@H](C[C@H](CCOCc1cccnc1)c1ccccc1)c1cc2ccccc2o1,94.2%
4,N#Cc1c(N)n2c(nc1=Nc1ccc([N+](=O)[O-])cc1)sc1cc(Cl)ccc12,95.7%
5,C=C1C(=O)O[C@H]2[C@H]1CC/C(C(=O)NCCCCCCCCNC(=O)/C1=C/CC[C@@]3(C)O[C@H]3[C@H]3OC(=O)C(=C)[C@@H]3CC1)=C\CC[C@@]1(C)O[C@@H]21,99.3%
6,O=C(NCCOCCOCCOCCNC(=O)c1cc2c(o1)C(=O)c1ccccc1C2=O)NC12CC3CC(CC(C3)C1)C2,-2.04% (active)
7,CCOc1ccc2nc(-c3cccc(OCC(=O)NC(C)C)c3)nc(Nc3ccc(-c4cn[nH]c4)cc3)c2c1,19.4%
8,CSc1ncc(C)c(Nc2ccc(Cl)cc2)n1,105%
9,O=C1CCC(N2C(=O)c3cccc(NCCCC4CCN(CCNC(=O)c5cc6c(o5)C(=O)c5ccccc5C6=O)CC4)c3C2=O)C(=O)N1 (stereo not drawn),-96% (active)
10,CCOC(=O)C1C(=O)C=C(c2cnccn2)CC1c1ccc(OC)c(OC)c1 (stereo not drawn),102%
11,OC(CBr)c1ccnc2ccccc12 (stereo not drawn),104%
12,O=C1N(c2ccccc2)C(=S)N[C@]12[C@H](c1ccccc1)C1CCCN1[C@]21C(=O)NC2C=CC(Cl)=C[C@H]21 (stereo partly drawn),101%
13,CC(C)n1nc(C#Cc2cccc(O)c2)c2c(N)ncnc21,-21.4% (active)
14,COc1cc2c(=O)n(CCCn3ccnc3)c3c4cc5c(cc4ccc3c2cc1OC)OCO5,19.3%
15,O=C(/C=C/C12c3ccccc3C(c3ccccc31)C1C(=O)N(c3ccccc3)C(=O)C12)c1ccccc1 (stereo not drawn),31.2%
16,O=C(CC12CC3CC(CC(C3)C1)C2)NCCOCCOCCOCCNC(=O)c1cc2c(o1)C(=O)c1ccccc1C2=O,-0.887% (active)
17,O=C1Nc2ccccc2/C1=N/N=C/c1ccc(OC2OC(CO)C(O)C(O)C2O)cc1 (stereo not drawn),100%
18,CC(=[N-])N1CCC[C@@H](Nc2c3ccccc3nc3ccccc23)C1.[Cl][Pt].[NH-]CCC[NH-],53.3%
19,O=C1Nc2ccccc2/C1=N/N=C/c1c[nH]c2ccccc12,88.1%
20,CNC1(C#N)CCN(Cc2ccccc2)CC1,99.8%

row,Compound,growth
1,COc1cc2c(cc1OC)-c1ccc3cc4c(cc3c1N(CCCn1ccnc1)C2)OCO4,17.2%
2,NC(=O)c1c(NC(=O)c2ccccn2)sc2c1CCC(=O)C2,42.7%
3,NC(N)=N/N=C/c1ccc(Br)cc1,35.8%
4,CCNCCNc1cc(C2CCCC2)c(C#N)c2nc3ccccc3n12,36.8%
5,CS(=O)(=O)c1ccc(-c2[nH]c3ccc(F)cc3c2/C=N/O)cc1,103%
6,N=C(N)c1ccc(-c2ccc(-c3ccc(Cl)cc3Cl)o2)cc1,-1.88% (active)
7,CC(=O)C(C(C)=O)c1nc2sc3cc(Cl)ccc3n2c(=N)c1C#N,78.8%
8,Cc1ccc(/C=C(\C#N)n2nnc3cc(Cl)c(Cl)cc32)cc1,17.7%
9,O=S(=O)(NCCNc1cc(-c2c(-c3cccc(O)c3)nc3sccn23)ccn1)c1ccc(Br)cc1,66.1%
10,COc1ccc(/C(C)=N/NS(=O)(=O)c2ccc(C)cc2)cc1OC,107%
11,C=C(Cl)COC(=O)C(C)(C)O,105%
12,CCc1c(C(=O)N[C@@H]2c3cc(Cl)ccc3CC[C@@H]2O)[nH]c(C)c1C(C)=O,97.2%
13,COc1cc2nc(Nc3ccc(F)cc3)nc(N)c2cc1OC,92.6%
14,c1ccc2c(c1)nc(-n1ccnc1)c1nc3ccccc3n12,42.8%
15,COC(=O)/C(=C\c1ccc(OC)cc1)C(=O)N1c2ccccc2Sc2ccccc21,66.9%
16,CN1CCN(c2ccc(Nc3ncc(Cl)c(NC[C@@H]4CCCO4)n3)cc2)CC1,53.9%
17,O=C(NC1CCOCC1)c1ccc2c(c1)CN(c1ncc(Cc3cccc(-n4cccn4)c3)s1)CC2,95.7%
18,[2H]c1nc(Nc2ncc(F)c(-c3cc(F)c4nc(C)n(C(C)C)c4c3)n2)c([2H])c([2H])c1CN1CCN(C([2H])([2H])C([2H])([2H])[2H])CC1,65.5%
19,COc1ccc(C2CC(c3cnccn3)=NN2)cc1OC (stereo not drawn),103%
